Test results as given in the supplement of paper PMC10670038.
Structures can show the parent of a compound that is named as a salt. ± gives the standard deviation of the averaged measurements. Over roughly 2,000 compounds, “relative cell viability vs DMSO, compound alone” has its median near 1.1; the lowest 2% begin near 0.29. The full list was thinned out, with the lowest values kept by preference.

test system: TE10; assay: relative cell viability vs DMSO, compound alone (fraction); TE10 is an esophageal squamous carcinoma line; higher = less cytotoxic; details: 2 µM; 48 h
Description: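 TE10 ESCC cells (1,000/well, 384-well plates) were treated with Selleck bioactive library compounds at 2 uM alone for 48 h. Viability was read by CellTiter-Glo and expressed relative to DMSO wells. Two technical replicates (A, B).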

SMILES	relative cell viability
Cc1sc2c(c1C)C(c1ccc(Cl)cc1)=N[C@@H](CC(=O)OC(C)(C)C)c1nnc(C)n1-2	0.9008 ± 0.0079
C[C@@H]1CC[C@@]2(OC1)O[C@H]1C[C@H]3[C@@H]4CC=C5C[C@@H](O[C@@H]6O[C@H](CO)[C@@H](O[C@@H]7O[C@@H](C)[C@H](O)[C@@H](O)[C@H]7O)[C@H](O)[C@H]6O[C@@H]6O[C@@H](C)[C@H](O)[C@@H](O)[C@H]6O)CC[C@]5(C)[C@H]4CC[C@]3(C)[C@H]1[C@@H]2C [Dioscin]	0.189 ± 0.051
Cc1c(N)nc(C(CC(N)=O)NCC(N)C(N)=O)nc1C(=O)NC(C(=O)NC(C)C(O)C(C)C(=O)NC(C(=O)NCCc1nc(-c2nc(C(=O)NCCC[S+](C)C)cs2)cs1)C(C)O)C(O[C@@H]1O[C@@H](CO)[C@@H](O)[C@H](O)[C@@H]1O[C@H]1O[C@H](CO)[C@@H](O)[C@H](OC(N)=O)[C@@H]1O)c1cnc[nH]1 (stereo not given in full) [Bleomycin Sulfate]	0.856 ± 0.038
CC(C)=CCC[C@]1(C)C=Cc2c(O)c3c(c(CC=C(C)C)c2O1)O[C@]12C(=C[C@@H]4C[C@H]1C(C)(C)O[C@@]2(C/C=C(/C)C(=O)O)C4=O)C3=O [Gambogic Acid]	0.0673 ± 0.0049
O=C(O)CCCc1ccc(N(CCCl)CCCl)cc1 [Chloroambucil]	1.14 ± 0.012
O=C1CCC[C@@H]2[C@H]3CCCN4CCC[C@@H](CN12)[C@@H]34 [(+)-Matrine]	1.1 ± 0.059
CN1C2CC(O)CC1C1OC12 (stereo not given) [Scopine]	0.808 ± 0.14
Cc1c(Cl)c(OCC(=O)N2CCN(C)CC2)nc2sc(C(=O)NC3CC3)c(N)c12	1.04 ± 0.019
Cc1sc2c(c1C)C(c1ccc(Cl)cc1)=NC(CC(N)=O)c1nnc(C)n1-2 (stereo not given)	0.954 ± 0.053
O=[N+]([O-])C=Cc1ccc2c(c1)OCO2 [MNS (3,4-Methylenedioxy-β-nitrostyrene, MDBN)]	0.742 ± 0.054
CC1=C(O)C(=O)C=C2C1=CC=C1[C@@]2(C)CC[C@@]2(C)[C@@H]3C[C@](C)(C(=O)O)CC[C@]3(C)CC[C@]12C [Celastrol]	0.306 ± 0.0087
Cc1cc(C(C#N)c2ccc(Cl)cc2)c(Cl)cc1NC(=O)c1cc(I)cc(I)c1O (stereo not given) [Closantel]	1.12 ± 0.019
C=CC[C@]1(O)CC[C@H]2[C@@H]3CCC4=CC(=O)CCC4=C3C=C[C@@]21C [Altrenogest]	1.115 ± 0.0019
O=S(=O)(F)Cc1ccccc1	0.978 ± 0.021
C[C@H]1CCC/C=C/[C@@H]2C[C@H](O)C[C@H]2[C@H](O)/C=C/C(=O)O1 [Brefeldin A]	0.2497 ± 0.0017
